Data published in PubChem BioAssay (NCI).
The panel holds about 83,000 compounds, 20% with a hit somewhere; the sample as a whole holds those more often.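 48-hour exposure, single concentration, 96-well plates; percent growth endpoint where 0 means no net growth. Active: below 10.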 A number with no mark means an inactive call. Active and inactive are the calls of the source.

Each compound was assayed on NCI-H322M lung (assay: NCI-60 one-dose screen, 48 h (100 = growth as untreated, 0 = no growth, -100 = all killed)). Details: 10 µM unless noted.

Structure (SMILES) | growth
CCCC[C@H](NC(=O)[C@H]1CCCN1C)C(=O)N(C)[C@H](C[C@@H](OC(C)=O)c1nc(C(=O)N[C@@H](Cc2ccccc2)C[C@H](C)C(=O)OCC)cs1)C(C)C | 33.3%
COc1ccc2c(c1)c(-c1nc(-c3c[nH]c4ncccc34)cs1)cn2CCCCN1CCCCC1 | -20.2% (active)
COC(=O)[C@H](Cc1ccccc1)NC(=O)c1csc([C@@H](C[C@H](C(C)C)N(C)C(=O)[C@@H](NC(=O)[C@H]2CCCN2C)C2CC2)OC(C)=O)n1 | 50.3%
C[C@]12CC[C@H]3[C@@H](CC[C@]4(O)C[C@@H](O[C@@H]5O[C@H](CO)[C@@H](O[C@@H]6OC[C@@H](O)[C@H](O)[C@H]6O)[C@H](O)[C@H]5O)CC[C@]34C=O)[C@@]1(O)CC[C@@H]2C1=CC(=O)OC1 | -13.2% (active)
c1cc2c(c3c1CCNC3)OCO2 | 102%
Fc1ccc2c(c1)c(-c1nc(-c3c[nH]c4ncccc34)cs1)cn2CCCCN1CCCCC1 | -47.9% (active)
O=C(Nc1ccncc1F)c1cn(CC2CC2)c2ccccc12 | 109%
COP(=S)(N1CC1)N1CC1 | 100%
C/C=C(\C)C(=O)O[C@@H]1C(O)[C@H]2OC(COC(=O)CCC(=O)CCCCCC[C@H](CCCCC)O[C@@H]3OC(C)[C@H](OC(C)=O)C(O)[C@H]3O2)[C@H]1OC(=O)/C=C/c1ccccc1 (stereo not given in full) | 27%
CCc1ccccc1[C@@H]1C[C@]2(C)CCO[C@@H]2OO1 | 105%
CC(=O)O[C@H](C[C@H](C(C)C)N(C)C(=O)[C@@H](NC(=O)[C@H]1CCCCN1C)C(C)(C)C)c1nc(C(=O)N[C@@H](Cc2ccccc2)C[C@H](C)C(=O)O)cs1 | 41.8%
COc1ccc(C(=O)c2cc(OC)c(OC)c(OC)c2)cc1OC(C)=O | 42%
COc1ccc(N(CC(=O)NCCC[Te]c2ccccc2)C(=O)CNC(=O)OC(C)(C)C)cc1 | -6.97% (active)
COC(=O)[C@@H](C)C[C@H](Cc1ccccc1)NC(=O)c1csc([C@@H](C[C@H](C(C)C)N(C)C(=O)[C@@H](NC(=O)[C@H]2CCCCN2C)C(C)C)OC(C)=O)n1 | 46.8%
CC[C@H](C)[C@@H]1OC(=O)C(C)(C)[C@H](O)[C@H](Cc2ccccc2)OC(=O)[C@H](C(C)C)OC(=O)[C@@H](NC(=O)c2cccc(NC=O)c2O)[C@@H](C)OC1=O | 78.9%
NC(=O)CNc1ccc([As]=[As]c2ccc(NCC(N)=O)cc2)cc1 (stereo not given) | 83.5%
Fc1ccc2c(c1)c(-c1nc(-c3c[nH]c4ncccc34)cs1)cn2CCN1CCOCC1 | 77.2%
O=C([O][Hg][CH2]C1COCC([CH2][Hg][O]C(=O)c2ccccc2)O1)c1ccccc1 (stereo not given) | 110%

Structure (SMILES) | growth
O=[N+]([O-])CC(c1ccccc1Cl)c1c(-c2ccccc2)[nH]c2ccccc12 (stereo not given) | 42.7%
CCn1c2ccccc2c2cc(C(=O)c3cccc4c3CCCN4)ccc21 | 102%
COc1ccc(/C(C)=C(\c2ccc(OCCN3CCOCC3)cc2)c2ccc(OC(=O)Cc3ccccc3)cc2)cc1 | 111%
Cc1cc(N(CCCl)CCCl)ccc1C=Nc1ccc(-c2csc(Cc3ccccc3)n2)cc1 | 76.6%
Cc1ccc2c(C(C[N+](=O)[O-])c3cccs3)c(-c3ccccc3)[nH]c2c1 (stereo not given) | 54.7%
CCOC(=O)CCC(NC(=O)C(Cc1ccc(N(CCCl)CCCl)cc1)NC=O)C(=O)OCC (stereo not given) | 88%
COC(=O)[C@@H](C)C[C@H](Cc1ccccc1)NC(=O)c1csc([C@@H](C[C@H](C(C)C)N(C)C(=O)[C@@H](NC(=O)C23CC(NC(C)=O)(C2)C3)C2CC2)OC(C)=O)n1 | 105%
COC(=O)[C@]12CCC(C)(C)C[C@H]1[C@H]1C(=O)C[C@@H]3[C@@]4(C)C[C@@]5(CC(C)(C)[C@@H]4CC[C@@]3(C)[C@]1(C)CC2)OO[C@@](C)(C(F)(F)F)O5 | 109%
CNC(=O)Oc1ccc(N(C)C)cc1C(C)C | 91.1%
COc1ccc(/C=C\c2cc(OC)c(OC)c(OC)c2)cc1OCC(=O)Nc1nc2ccc(C(F)(F)F)cc2s1 | 64.7%
O=C(CC1(O)C(=O)N(Cc2ccccc2)c2ccc(F)cc21)c1ccc(C(=O)NCC2CCC3(CC2)OOC2(CCCCC2)OO3)cc1 (stereo not given) | 50.1%
c1cnc2[nH]cc(-c3csc(-c4cn(CCCCN5CCCCC5)c5ccccc45)n3)c2c1 | 87.4%
COc1ccc(NC([Se])=NC23CC4CC(CC(C4)C2)C3)cc1 | 3.73% (active)
Clc1cccc(Cl)c1Cl | 99.5%
C[C@]12CCc3sc(-c4ccccc4O)nc3C1=CC[C@@H]1[C@@H]2CC[C@]2(C)C(=O)CC[C@@H]12 | 101%
CCCOC(=O)N[C@H]1CCc2c(Br)c(OC)c(OC)c(OC)c2-c2ccc(SC)c(=O)cc21 | 34.6%
Cc1cc(C)c(CBr)c(C)c1 | 92.4%
